# In article PMC7862700, “An all-to-all approach to the identification of sequence-specific readers for epigenetic DNA modifications on cytosine”:
# Legend:
# Test in all cases: DAPPL (digital affinity profiling via proximity ligation, sequencing); 10 mM Tris-HCl pH 7.5, 50 mM NaCl, 1 mM DTT, 4% glycerol, room temperature, 30 min; GST-TFs on glutathione beads, 16-mer random dsDNA library, 0.1% formaldehyde crosslink after washing; high values mean tight binding
# Settings in all cases: protein: recombinant; tags: N-terminal GST; dsDNA, one strand shown
# [1] = target: T1, FLI1 (Homo sapiens, UniProt Q01543 1-452)
# T1 sequence: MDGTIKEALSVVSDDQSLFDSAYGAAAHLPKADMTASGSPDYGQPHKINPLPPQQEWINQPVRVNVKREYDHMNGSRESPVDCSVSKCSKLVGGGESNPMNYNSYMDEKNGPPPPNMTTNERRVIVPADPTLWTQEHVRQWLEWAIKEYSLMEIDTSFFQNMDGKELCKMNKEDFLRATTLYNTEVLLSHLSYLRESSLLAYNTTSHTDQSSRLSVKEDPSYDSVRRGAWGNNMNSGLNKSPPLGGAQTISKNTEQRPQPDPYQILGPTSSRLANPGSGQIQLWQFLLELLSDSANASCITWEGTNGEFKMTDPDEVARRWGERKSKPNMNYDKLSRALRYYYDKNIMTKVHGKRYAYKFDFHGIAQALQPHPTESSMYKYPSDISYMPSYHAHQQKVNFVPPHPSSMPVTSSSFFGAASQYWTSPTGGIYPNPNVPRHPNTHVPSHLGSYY
# How it was run: (§1)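 In yeast, human transcription factors were expressed with a GST fusion, then pulled down on glutathione beads and given DNA barcodes. Pooled with a tag-only sample, they were exposed to 200 nmole of a 16-mer random double-stranded DNA library (Tris/NaCl/DTT/glycerol buffer, room temperature, 30 min), washed, crosslinked with 0.1% formaldehyde, proximity-ligated using BsaI/T4 ligase for 1 h at 37 °C, PCR-amplified and read on an Illumina NextSeq500. Each hexamer's frequency of reads for a factor, divided by the matching frequency for the tag-only sample, gives the binding signal.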
# [2] = target: T2, ELK1 (Homo sapiens, UniProt P19419 1-428)
# T2 sequence: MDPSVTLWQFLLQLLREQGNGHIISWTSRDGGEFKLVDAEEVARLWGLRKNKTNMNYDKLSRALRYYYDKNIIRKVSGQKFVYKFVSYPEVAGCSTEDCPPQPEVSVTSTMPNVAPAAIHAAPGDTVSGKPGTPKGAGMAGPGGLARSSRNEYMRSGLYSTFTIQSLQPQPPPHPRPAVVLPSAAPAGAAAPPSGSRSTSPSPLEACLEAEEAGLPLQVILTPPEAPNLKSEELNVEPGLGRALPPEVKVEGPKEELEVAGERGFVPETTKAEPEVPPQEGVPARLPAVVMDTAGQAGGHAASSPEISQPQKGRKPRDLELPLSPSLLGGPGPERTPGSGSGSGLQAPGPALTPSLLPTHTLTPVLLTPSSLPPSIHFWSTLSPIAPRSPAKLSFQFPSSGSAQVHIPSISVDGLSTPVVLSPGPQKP
# How it was run: as §1
# [3] = target: T3, GABPA (Homo sapiens, UniProt Q06546 1-454)
# T3 sequence: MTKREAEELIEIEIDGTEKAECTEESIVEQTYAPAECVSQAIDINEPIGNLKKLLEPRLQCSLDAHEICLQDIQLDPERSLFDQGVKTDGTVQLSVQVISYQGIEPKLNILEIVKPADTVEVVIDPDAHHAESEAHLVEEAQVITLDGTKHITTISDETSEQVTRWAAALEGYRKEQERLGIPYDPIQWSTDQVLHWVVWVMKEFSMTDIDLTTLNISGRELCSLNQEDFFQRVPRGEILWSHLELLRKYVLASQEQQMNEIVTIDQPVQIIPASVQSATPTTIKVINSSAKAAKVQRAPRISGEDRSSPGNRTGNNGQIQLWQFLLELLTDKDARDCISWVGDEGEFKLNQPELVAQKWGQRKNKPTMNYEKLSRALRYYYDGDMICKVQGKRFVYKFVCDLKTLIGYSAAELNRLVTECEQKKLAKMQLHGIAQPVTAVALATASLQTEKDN
# How it was run: as §1
# [4] = target: T4, ERG (Homo sapiens, UniProt P11308 1-479)
# T4 sequence: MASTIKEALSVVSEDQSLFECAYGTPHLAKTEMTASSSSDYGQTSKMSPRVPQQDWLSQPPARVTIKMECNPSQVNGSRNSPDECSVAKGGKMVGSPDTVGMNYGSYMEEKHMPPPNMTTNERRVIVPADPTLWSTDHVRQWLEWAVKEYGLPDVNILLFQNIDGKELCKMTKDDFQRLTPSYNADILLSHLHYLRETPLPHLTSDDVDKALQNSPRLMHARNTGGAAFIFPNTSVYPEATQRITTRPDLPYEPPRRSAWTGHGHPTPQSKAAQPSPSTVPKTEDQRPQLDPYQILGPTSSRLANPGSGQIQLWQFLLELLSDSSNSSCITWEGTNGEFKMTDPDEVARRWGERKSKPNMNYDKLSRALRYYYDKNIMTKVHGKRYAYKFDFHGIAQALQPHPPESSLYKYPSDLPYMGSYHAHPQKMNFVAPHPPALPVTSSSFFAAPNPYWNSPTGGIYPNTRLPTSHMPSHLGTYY
# How it was run: as §1
# [5] = target: ELF1 (Homo sapiens, UniProt P32519 1-619)
# Sequence of ELF1 (P32519 whole entry): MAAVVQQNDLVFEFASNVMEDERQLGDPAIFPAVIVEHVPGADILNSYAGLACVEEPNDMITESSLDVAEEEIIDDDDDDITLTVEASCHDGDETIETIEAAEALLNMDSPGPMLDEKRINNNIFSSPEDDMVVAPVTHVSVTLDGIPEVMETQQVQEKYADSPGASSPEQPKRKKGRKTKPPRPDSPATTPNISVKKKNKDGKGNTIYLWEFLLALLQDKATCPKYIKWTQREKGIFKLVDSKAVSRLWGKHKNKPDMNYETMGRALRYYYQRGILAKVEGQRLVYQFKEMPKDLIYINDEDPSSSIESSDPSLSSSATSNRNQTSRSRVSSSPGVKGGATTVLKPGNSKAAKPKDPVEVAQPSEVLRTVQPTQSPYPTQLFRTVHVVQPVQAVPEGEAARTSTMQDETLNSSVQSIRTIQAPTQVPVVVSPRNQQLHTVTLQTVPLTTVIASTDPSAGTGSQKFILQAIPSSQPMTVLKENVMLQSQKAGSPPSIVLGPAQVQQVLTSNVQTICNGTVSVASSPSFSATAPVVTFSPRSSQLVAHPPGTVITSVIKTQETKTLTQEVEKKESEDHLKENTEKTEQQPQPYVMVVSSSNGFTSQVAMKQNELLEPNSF
# How it was run: as §1
# [6] = target: T5, EHF (Homo sapiens, UniProt Q9NZC4 1-300)
# T5 sequence: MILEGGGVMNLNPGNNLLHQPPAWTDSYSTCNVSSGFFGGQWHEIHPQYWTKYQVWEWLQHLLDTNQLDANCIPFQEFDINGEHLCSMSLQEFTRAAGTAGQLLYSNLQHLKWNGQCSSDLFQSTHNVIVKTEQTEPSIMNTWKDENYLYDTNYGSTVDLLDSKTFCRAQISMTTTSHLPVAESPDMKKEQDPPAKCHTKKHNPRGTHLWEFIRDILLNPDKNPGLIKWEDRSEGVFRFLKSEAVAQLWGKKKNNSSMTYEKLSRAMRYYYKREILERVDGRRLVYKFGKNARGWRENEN
# How it was run: as §1
# [7] = target: SPI1 (Homo sapiens, UniProt P17947 1-270)
# How it was run: as §1
# [8] = target: SPIB (Homo sapiens, UniProt Q01892 1-262)
# Sequence of SPIB (Q01892 whole entry): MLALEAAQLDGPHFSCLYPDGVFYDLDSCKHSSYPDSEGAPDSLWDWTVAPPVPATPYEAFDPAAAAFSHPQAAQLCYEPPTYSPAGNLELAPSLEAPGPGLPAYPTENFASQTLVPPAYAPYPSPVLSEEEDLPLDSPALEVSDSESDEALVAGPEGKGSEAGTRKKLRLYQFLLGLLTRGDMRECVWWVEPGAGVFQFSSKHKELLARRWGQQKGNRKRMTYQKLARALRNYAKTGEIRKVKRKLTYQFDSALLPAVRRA
# How it was run: as §1
# [9] = target: T6, ELK3 (Homo sapiens, UniProt P41970 1-407)
# T6 sequence: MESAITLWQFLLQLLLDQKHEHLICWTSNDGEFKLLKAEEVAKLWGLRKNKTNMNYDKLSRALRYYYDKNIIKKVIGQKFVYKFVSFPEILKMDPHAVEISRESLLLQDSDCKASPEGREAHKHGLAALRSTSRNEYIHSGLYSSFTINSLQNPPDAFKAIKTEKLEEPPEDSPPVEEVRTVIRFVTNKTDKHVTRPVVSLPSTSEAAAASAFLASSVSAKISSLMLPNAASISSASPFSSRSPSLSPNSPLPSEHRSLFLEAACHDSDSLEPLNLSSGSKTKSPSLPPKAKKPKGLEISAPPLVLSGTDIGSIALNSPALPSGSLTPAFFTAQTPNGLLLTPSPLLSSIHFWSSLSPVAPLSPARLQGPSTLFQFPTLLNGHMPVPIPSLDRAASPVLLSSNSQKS
# How it was run: as §1
sequence,measurement,setting,value
GGAAAA,binding signal,[1],"1.16 fold enrichment (6-mer frequency, TF over GST control)"
same,binding signal,[2],"1.17 fold enrichment (6-mer frequency, TF over GST control)"
same,binding signal,[3],"1.2 fold enrichment (6-mer frequency, TF over GST control)"
same,binding signal,[4],"1.3 fold enrichment (6-mer frequency, TF over GST control)"
same,binding signal,[5],"1.14 fold enrichment (6-mer frequency, TF over GST control)"
same,binding signal,[6],"1.38 fold enrichment (6-mer frequency, TF over GST control)"
same,binding signal,[7],"1.2 fold enrichment (6-mer frequency, TF over GST control)"
same,binding signal,[8],"1.35 fold enrichment (6-mer frequency, TF over GST control)"
same,binding signal,[9],"1.22 fold enrichment (6-mer frequency, TF over GST control)"
